Source: the supplement of paper PMC9177965
Values joined by “and” are separate entries in the source; they are usually repeats but may differ in a detail not shown here. Identical values can stand only once.

Assays:
[1] = test system: HT29 RNF43 G659fs (RNF43 659mut, CRISPR-edited); assay: cell viability activity relative to DMSO (negative = inhibition); higher = more viable cells (less growth inhibition); conditions: 5 µM; 96 h
Experimental: (§1)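 Broad Repurposing Library primary screen at a single dose of 5 uM. HT29 sg-Ctrl and HT29 RNF43 G659fs CRISPR-edited isogenic cells were seeded at 2500 cells/well in 384-well plates in duplicate and treated for 96 h. Viability was read by CellTiter-Glo and reported as % activity relative to DMSO, with MG132 as the positive control (negative = growth inhibition).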

[2] = test system: HT29 sg-Ctrl (RNF43 wildtype); assay: as above; conditions: 5 µM; 96 h
Experimental: as §1

Row | SMILES | cell viability activity [1] | cell viability activity [2]
1 | COC(=O)c1ccccc1-c1c2ccc(=N)cc-2oc2cc(N)ccc12 | -44.3% | -37.4%
2 | Cc1ncc(-c2ccnc(Nc3ccc(S(C)(=O)=O)cc3)n2)n1C(C)C | -91.5% | -87.7%
3 | C[C@@H](NC(=O)c1ncnc(N)c1Cl)c1ncc(C(=O)Nc2cc(C(F)(F)F)c(Cl)cn2)s1 | -24.4% | -29.1%
4 | Cc1cc(Nc2nc(N[C@@H](C)c3ccc(F)cc3)c(C#N)cc2F)n[nH]1 | -66.7% | -56.7%
5 | NNc1nncc2ccccc12 | -46.5% | -40.8%
6 | COc1ccc(S(=O)(=O)N(C(C)=O)c2ccccc2/C=C/c2cc[n+]([O-])cc2)cc1 | -65.7% | -75.5%
7 | O=C(/C=C/c1ccc(CN(CCO)CCc2c[nH]c3ccccc23)cc1)NO | -95.4% | -92.2%
8 | COc1ccc(NC(=O)c2ccc(-c3ccc(-c4noc(C)n4)cc3C)cc2)cc1N1CCN(C)CC1 | -61% | -57.8%
9 | COc1cc(Nc2ncc(F)c(Nc3ccc4c(n3)NC(=O)C(C)(C)O4)n2)cc(OC)c1OC | -46.5% | -37.3%
10 | Cc1cc(-c2cc(O)ccc2Cl)cc2nnc(Nc3ccc(OCCN4CCCC4)cc3)nc12 | -41.1% | -76.9%
11 | C=CC(=O)Nc1cccc(Nc2nc(Nc3ccc(OCCOC)cc3)ncc2F)c1 | -33.3% | -44.1%
12 | CC(=O)N1CCN(CCOc2ccc(C3CCN(C4=Nn5c(nnc5C(F)(F)F)CC4)CC3)cc2)CC1 | -32.3% | -33.7%
13 | Nc1nc2[nH]cnc2c(=S)[nH]1 | -81.6% | -73.9%
14 | Cn1c(Nc2ccc(C(F)(F)F)cc2)nc2cc(Oc3ccnc(-c4ncc(C(F)(F)F)[nH]4)c3)ccc21 | -82% | -67.4%
15 | CCCCCC(O)c1cccc(OCc2ccc3ccccc3n2)c1 (centres undefined) | -71.3% | -64%
16 | OCCNCCCOc1cccc(Cl)c1Cl | -45.4% | -43.2%
17 | O=C1C(Cl)=C(NCCN2CCOCC2)C(=O)c2ncccc21 | -46.3% | -94.7%
18 | CC(C)NC(=O)N1CC[C@H](NC2=Nc3cc(F)ccc3N(CC(F)F)c3ccc(Cl)cc32)C1 | -49.3% | -50.8%
19 | CCc1cccc(CC)c1NC(=O)N1Cc2[nH]nc(NC(=O)c3ccc(N4CCN(C)CC4)cc3)c2C1 | -46.8% | -21.2%
20 | COc1cccc2c1C(=O)c1c(O)c3c(c(O)c1C2=O)C[C@@](O)(C(=O)CO)C[C@@H]3O[C@H]1C[C@H](N)[C@H](O)[C@H](C)O1 | -94% and -83.9% | -89.6% and -89.8% and -68.3%
21 | COc1cc(F)c(F)c(Nc2ccc(I)cc2F)c1NS(=O)(=O)C1(C[C@H](O)CO)CC1 | -74.1% | -78.3%
22 | CCCCC(CC)CNC(=N)NC(=N)NCCCCCCNC(=N)NC(=N)NCC(CC)CCCC (centres undefined) | -90.6% | -88.4%
23 | C/C(=C\c1csc(C)n1)[C@@H]1C[C@@H]2O[C@]2(C)CCC[C@H](C)[C@H](O)[C@@H](C)C(=O)C(C)(C)[C@@H](O)CC(=O)N1 | -42.8% | -38.1%
24 | CC(=O)O[C@H]1C(=O)[C@@]2(C)[C@H]([C@H](OC(=O)c3ccccc3)[C@]3(O)C[C@H](OC(=O)[C@H](O)[C@@H](NC(=O)c4ccccc4)c4ccccc4)C(C)=C1C3(C)C)[C@]1(OC(C)=O)CO[C@@H]1C[C@@H]2O | -58.4% and -50% | -54.2% and -52.9%
25 | COc1cc2c(cc1-c1c(C)noc1C)ncc1[nH]c(=O)n([C@H](C)c3ccccn3)c12 | -60.5% | -68.4%
26 | COc1cc(N2CCC(N)CC2)ccc1Nc1ncc(Cl)c(-c2c[nH]c3ccccc23)n1 | -95.8% | -95.7%

Row | SMILES | cell viability activity [1] | cell viability activity [2]
27 | OCCCNc1cc(-c2ccnc(Nc3cccc(Cl)c3)n2)ccn1 | -86.6% | -86%
28 | NCCCCNCCCN | -26.8% | -2.46%
29 | CCn1c(=O)c(-c2cc[nH]n2)cc2c(C)nc(N)nc21 | -54.4% | -42.2%
30 | COC(=O)C1=C(C)NC(C)=C(C(=O)OC2CCCN(Cc3ccccc3)C2)C1c1cccc([N+](=O)[O-])c1 (centres undefined) | -85.8% | -85.6%
31 | Cc1ccc(C(=O)N(CCCN)[C@@H](c2nc3cc(Cl)ccc3c(=O)n2Cc2ccccc2)C(C)C)cc1 | -65.1% | -66.5%
32 | CCCCC(=O)O[C@H]1CC[C@H]2[C@@H]3CCc4cc(O)ccc4[C@H]3CC[C@]12C | -22.9% | -32.5%
33 | COC(=O)C1=C(C#N)NC(C)=C(C(=O)OC(C)C)C1c1cccc([N+](=O)[O-])c1 (centres undefined) | -44.7% | -65.8%
34 | CCn1c2ccccc2c2cc(Nc3ccnc(NCCCN4CCOCC4)n3)ccc21 | -79.7% | -84.9%
35 | C1CCC(C(CC2CCCCN2)C2CCCCC2)CC1 (centres undefined) | -92.4% | -89%
36 | CCCS(=O)(=O)Nc1ccc(F)c(C(=O)c2c[nH]c3ncc(Cl)cc23)c1F | -46.8% | -47.2%
37 | CN(C)C/C=C/C(=O)Nc1cc2c(Nc3ccc(F)c(Cl)c3)ncnc2cc1O[C@H]1CCOC1 | -26.4% | -19.3%
38 | CC(C)CCN1c2nc(Nc3cc(F)c(O)c(F)c3)ncc2N(C)C(=O)C1C (centres undefined) | -29.4% | 4.41%
39 | COCCN1CCN(Cc2ccc(-c3n[nH]c4c3C(=O)c3c(NC(=O)NN5CCOCC5)cccc3-4)cc2)CC1 | -78.2% | -79.4%
40 | CN[C@@H]1C[C@H]2O[C@@](C)([C@@H]1OC)n1c3ccccc3c3c4c(c5c6ccccc6n2c5c31)C(=O)N[C@H]4O | -88.9% | -91.7%
41 | NC1(c2ccc(-c3nc4ccn5c(=O)[nH]nc5c4cc3-c3ccccc3)cc2)CCC1 | -42.7% | -39.4%
42 | COc1cc(C(=O)N2CCC(N3CCN(C)CC3)CC2)ccc1Nc1ncc2c(n1)N(C)c1ccccc1C(=O)N2C | -56.1% | -57.3%
43 | Cc1ccc(C)c(OCCCC(C)(C)C(=O)O)c1 | -30% | -39.7%
44 | CNC(=O)c1ccccc1Nc1nc(Nc2ccc(N3CCOCC3)cc2OC)ncc1Cl | -73.1% | -70.3%
45 | C#CCC(Cc1cnc2nc(N)nc(N)c2n1)c1ccc(C(=O)N[C@@H](CCC(=O)O)C(=O)O)cc1 (some centres undefined) | -68.9% | -61.7%
46 | Cc1[nH]c2ccccc2c1CCNCc1ccc(/C=C/C(=O)NO)cc1 | -99.3% | -96.1%
47 | CCN(CC)C(=S)SSC(=S)N(CC)CC | -79.2% | -43.6%
48 | CN1CCC(NC(=O)c2cc(-c3c(O)cc(O)cc3Oc3ccc([N+](=O)[O-])cc3)on2)CC1 | -26.7% | -21.1%
49 | COc1ccccc1S(=O)(=O)Nc1ccc2c(c1)CN(C)C(=O)N2 | -56.4% | -63.5%
50 | CCCOc1ccc2[nH]c(NC(=O)OC)nc2c1 | -69.6% | -55.8%
51 | Nc1ccccc1NC(=O)c1ccc(CNC(=O)OCc2cccnc2)cc1 | -71.7% | -77.2%
52 | Cn1nccc1Nc1nccc(-c2ccn([C@H](CO)c3ccc(Cl)c(F)c3)c(=O)c2)n1 | -54.6% | -52.1%

Row | SMILES | cell viability activity [1] | cell viability activity [2]
53 | Cn1cnc2c(F)c(Nc3ccc(Br)cc3F)c(C(=O)NOCCO)cc21 | -75.9% | -82.9%
54 | CC(C)(C)c1cc(/C=C(\C#N)C(N)=S)cc(C(C)(C)C)c1O | -85.1% | -77%
55 | FC(F)c1nc2ccccc2n1-c1nc(N2CCOCC2)nc(N2CCOCC2)n1 | -33% | -29.7%
56 | CC(C)CC(=O)Nc1n[nH]c2c1CN(C(=O)C1CCN(C)CC1)C2(C)C | -60.4% | -61.4%
57 | CN(C)C(=S)SC(=S)N(C)C | -30.9% | -29.9%
58 | CCOC(=O)[C@H](Cc1ccccc1)NC(=O)c1cc(Cl)c(OCCN2CCN(C)CC2)c(Cl)c1O | -34% | -41.2%
59 | CC(C)(C#N)c1ccc(N2C(=O)OCc3cnc4ccc(-c5cnc6ccccc6c5)cc4c32)cc1 | -30.7% | -20%
60 | OCc1ccc(-c2ccc(-c3ccc(CO)s3)o2)s1 | -51.5% | -42.8%
61 | C=CCNC1=C2C[C@@H](C)C[C@H](OC)[C@H](O)[C@@H](C)/C=C(\C)[C@H](OC(N)=O)[C@@H](OC)/C=C\C=C(/C)C(=O)NC(=CC1=O)C2=O | -90.1% | -83.4%
62 | CCN(CC)CCOc1ccc(C(=C(Cl)c2ccccc2)c2ccccc2)cc1 | -98.4% | -97.9%
63 | CC(=O)c1cnc2ccc(-c3cc(Cl)c(O)c(Cl)c3)nc2c1N[C@H]1CC[C@H](CN(C)C)CC1 | -89.2% | -91.1%
64 | C[C@@H](NCCCc1cccc(C(F)(F)F)c1)c1cccc2ccccc12 | -78.1% | -41.7%
65 | CC[C@@H](C)Nc1cc(C(=O)N[C@H]2C[C@H]3CC[C@@H](C2)N3c2ccc(C(=O)C3CC3)cn2)c(C)cc1C(N)=O | -85.8% | -84.4%
66 | Cc1ccccc1CN1C(=O)C2=C(CCN(Cc3ccccc3)C2)N2CCN=C12 | -72.9% | -76.7%
67 | Cc1cnc(Nc2ccc(N3CCN(C)CC3)cc2)nc1Nc1cccc(S(=O)(=O)NC(C)(C)C)c1 | -83.9% | -89.4%
68 | CCCCC(=O)OCC(=O)[C@]1(O)Cc2c(O)c3c(c(O)c2[C@@H](O[C@H]2C[C@H](NC(=O)C(F)(F)F)[C@H](O)[C@H](C)O2)C1)C(=O)c1c(OC)cccc1C3=O | -48.2% | -25.4%
69 | Cc1ccc2c(Br)cc(Br)c(OC(=O)c3ccccc3)c2n1 | -27.6% | -34.5%
70 | CC[C@H](CC#N)OC(=O)N[C@@H](C)c1cccc(NC(=O)Nc2ccc(-c3cnco3)c(OC)c2)c1 | -66.2% | -55.9%
71 | Cc1ccc(/C=C2\CNC/C(=C\c3ccc(C)cc3)C2=O)cc1 | -93.6% | -92.7%
72 | CC[C@@]1(O)C(=O)OCc2c1cc1n(c2=O)Cc2cc3c([N+](=O)[O-])cccc3nc2-1 | -93.9% | -95.5%
73 | C[C@@H](C(=O)O)c1ccc(-c2ccccc2)c(F)c1 | -68.9% | -70.3%
74 | CC1(C)CC(=O)c2c(C(F)(F)F)nn(-c3ccc(C(N)=O)c(N[C@H]4CC[C@H](OC(=O)CN)CC4)c3)c2C1 | -89.4% and -91.3% and -87.7% | -84.8% and -87.4% and -83.8%
75 | CN1CCN(CCCN2c3ccccc3Sc3ccc(C(F)(F)F)cc32)CC1 | -34.4% | -18.8%
76 | Nc1ccn([C@@H]2O[C@H](CO)[C@@H](O)C2(F)F)c(=O)n1 | -63.6% | -67.1%
77 | CC1NC(=O)C(N)CNC(=O)C(C2CCN=C(N)N2)NC(=O)/C(=C\NC(N)=O)NC(=O)C(CNC(=O)CC(N)CCCN)NC1=O (centres undefined) | -29.5% | 0.515%
